SMILES strings stand for the structures. Values joined by “and” are separate entries in the source; they are usually repeats but may differ in a detail not shown here. Equal values may be shown once. About 83,000 compounds went through this panel and 20% of them were active in at least one assay; those are over-represented in the sample as a whole.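 Method: cells in 96-well plates; compound added at one concentration; 48 h incubation; percent growth measured; values under 10 scored active.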 Active and inactive are the calls of the source.

The values below come from PubChem BioAssay (NCI).

For one assay, the system named is LOX IMVI melanoma. Kind of assay: NCI-60 one-dose screen, 48 h (100 = growth as untreated, 0 = no growth, -100 = all killed). The conditions noted are these: 10 µM unless noted.
Consider `Cc1cc(O)c(C(C)C)cc1S(=O)(=O)O` (tested in a mixture with another compound), for which the growth is 92.1% (inactive) and 0.911% (active) and 107% (inactive).

As to `Oc1c(CN2CCCCC2)ccc2cccnc12`, the growth is 27.3% (inactive) and 44.1% (inactive). Still for that read-out and setting: as for `NS(=O)(=O)c1cc2c(cc1Cl)NC(C(Cl)Cl)NS2(=O)=O` (stereo not drawn), the figure is 98.6% (inactive) and 99.9% (inactive).

As to `COc1cc2nc(N3CCN(C(=O)C4COc5ccccc5O4)CC3)nc(N)c2cc1OC` (stereo not drawn), the growth was 88% (inactive) and 94.2% (inactive) and 98.7% (inactive).

A further assay has as its system SK-MEL-28 melanoma. The description is as above. The conditions noted are these: 10 µM unless noted.
For `O=C(O)C1(C(=O)O)CCC1.[NH2-].[NH2-].[Pt+2]`, the growth was 112% (inactive). On the same count and under the same terms, for `CC1(C)[C@@H](OC(=O)CCC(=O)O)CC[C@]2(C)[C@H]3C(=O)C=C4[C@@H]5C[C@@](C)(C(=O)O)CC[C@]5(C)CC[C@@]4(C)[C@]3(C)CC[C@@H]12` the value was 105% (inactive) and -66% (active). In the case of `CCNC(=O)Nc1ccc(-c2nc3c(c(N4CCOC[C@@H]4C)n2)CCN(C2COC2)C3)cc1`, the growth was 25.1% (inactive) and -5.25% (active).

With `O=C1C2=C(C(=O)c3ccccc31)C(O)(S(=O)(=O)O)C(O)(S(=O)(=O)O)C1N=CC=CC21` (stereo not drawn), the growth is 89.2% (inactive) and 73% (inactive). On to `COc1ccc2c(=O)cc(-c3ccccc3)[nH]c2c1`, for which the growth is 39.3% (inactive) and 70.8% (inactive).

As for `COc1cc(Nc2nc3ccccc3nc2NS(=O)(=O)c2ccc(NC(=O)c3ccc(C)c(OC)c3)cc2)cc(OC)c1`, the growth was 63.8% (inactive) and -17.5% (active). Consider `COc1cc(-c2nccc3cc4c(cc23)OCO4)cc(OC)c1OC`, for which the growth is 57.5% (inactive) and 39.8% (inactive). `CCN(CC)CCC(CNc1ccnc2cc(Cl)ccc12)c1ccc(OC)cc1` (stereo not drawn): the growth is -78.4% (active) and -54.7% (active).

For the compound `CC(=O)Nc1ccc(O)cc1`, the growth is 114% (inactive) and 66.2% (inactive) and 125% (inactive).

`c1ccc2c(CC3=NCCN3)cccc2c1`: the growth is 109% (inactive) and 107% (inactive).

As to `Cc1nn(-c2ccc(Cl)cc2)c2ncnc(N/N=C/c3ccccc3O)c12`, the growth was 25.2% (inactive) and 14.5% (inactive). Turning to `CCN(CC)C(=S)SSC(=S)N(CC)CC`, the growth is 61.5% (inactive) and 106% (inactive).

Consider `Nc1nc(SC/C=C/CCl)c2[nH]cnc2n1`, for which the growth is 115% (inactive) and 112% (inactive). As for `CC1CCCC(=O)O1` (stereo not drawn), the growth was 99.5% (inactive) and 113% (inactive). Consider `c1ccc(NCc2ccc3c(c2)OCO3)cc1`, for which the growth was 120% (inactive) and 105% (inactive). As to `CN(Cc1ccccc1)Cc1ccccc1`, the growth is 110% (inactive). For the compound `O=[N+]([O-])c1ccc(N/N=C\c2cc(Br)ccc2O)nc1`, the growth was 37.9% (inactive) and 34.1% (inactive).

For the compound `O=C(Nc1ccc(Br)cc1)c1cc(Br)ccc1O`, the growth was 27% (inactive) and 16.4% (inactive). Consider `CN(C)c1ccc(C(=C2C=CC(=[N+](C)C)C=C2)c2ccccc2Cl)cc1`, for which the growth was -93.7% (active) and -96.8% (active). `O=C(Cc1cccc2ccccc12)N/N=C/c1ccc2c(c1)CCC2`: the growth is 81.4% (inactive). Take `O=C(O)C1C2C=CC(C2)C1C(=O)O` (stereo not drawn): the growth is 105% (inactive) and 49.8% (inactive) and 109% (inactive). Take `COc1cc(C(=O)c2ccc3c(c2)OCO3)cc(OC)c1OC`: the growth is 46.7% (inactive) and 43.2% (inactive).

As to `O=C(CCc1ccc(O)cc1)N/N=C/c1cc(Br)ccc1O`, the growth is 69.5% (inactive).

Take `CC(=O)Oc1cc(C(=O)O)cc(OC(C)=O)c1OC(C)=O`: the growth is 115% (inactive) and 99.3% (inactive). Turning to `Cn1c(=O)c2[nH]c(CCCCCCCCc3nc4ccccc4[nH]3)nc2n(C)c1=O`, the growth is 88.9% (inactive). On to `O=C1c2ccccc2C(=O)N1/N=C/c1ccc2c(c1)OCO2`, for which the growth is 103% (inactive). Still for that read-out and setting: for `S=C1SCN(Cc2ccccc2)CN1Cc1ccccc1` the value was 103% (inactive). On the same count and under the same terms, for `Cc1ccc(-c2noc(CC(=O)c3ccc([N+](=O)[O-])cc3)n2)cc1` the value was 105% (inactive); for `Oc1ccc(/C=C/c2ccccc2)cc1`, 97.5% (inactive) and 99.8% (inactive).

Consider `CC(=O)C(/C=N/C(N)=O)=C(/C)O`, for which the growth is 115% (inactive).

For the compound `COC(=O)c1nc(N)nc(C(=O)OC)c1C(=O)c1ccc(OC)cc1`, the growth is 116% (inactive) and 69% (inactive). Consider `Cc1cc(O)c2c(c1)C(=O)c1cc(O)cc(O)c1C2=O`, for which the growth is 87.7% (inactive). In the case of `C#CCN(C)Cc1ccccc1`, the growth was 111% (inactive) and 114% (inactive). With `CCN(CC)CCCC(C)Nc1ccnc2cc(Oc3ccccc3)ccc12` (stereo not drawn), the growth was 1.01% (active) and 85.5% (inactive).

With `COc1ccccc1NC(=O)OCC#CCOC(=O)Nc1ccccc1OC`, the growth was 106% (inactive) and 88.1% (inactive). On to `Cc1cc(O)c(C(C)C)cc1S(=O)(=O)O` (tested in a mixture with another compound), for which the growth was 110% (inactive) and 40.6% (inactive) and 107% (inactive).

Consider `Oc1c(CN2CCCCC2)ccc2cccnc12`, for which the growth was 85.2% (inactive) and 85.7% (inactive). Regarding `NS(=O)(=O)c1cc2c(cc1Cl)NC(C(Cl)Cl)NS2(=O)=O` (stereo not drawn), the growth was 99.8% (inactive) and 115% (inactive). As to `COc1cc2nc(N3CCN(C(=O)C4COc5ccccc5O4)CC3)nc(N)c2cc1OC` (stereo not drawn), the growth is 99.9% (inactive) and 102% (inactive) and 107% (inactive).
